Assay results from PubChem BioAssay AID1508625 (Wald Lab, School of Medicine, Case Western Reserve …, 2021).

Assay: small molecules boosting NK-mediated OVCAR3 lysis – imaging, primary NK cells, calcein-AM imaging, primary screen (AID 1508625);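 also: compound given to NK cells 16 h before adding targets at 1.5 to 1 ratio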;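 as to z-score: more negative robust z means stronger NK killing of tumor cells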
Conditions: OVCAR3 lysis by primary NK cells, at 5 µM; z-score: measured here: robust Z-score, single-point normalisation

| SMILES | corrected activity, negative = more killing [%] | z-score |
| --- | --- | --- |
| COCCCNCCOc1c(Cl)cc(C)cc1Br | -4.25 | -1.58 |
| COc1ccc(C(=O)N2CCN(CC=Cc3ccccc3)CC2)cc1 | -1.03 | -0.422 |
| CC(C)NC1CCCc2c1[nH]c1ccc([N+](=O)[O-])cc21 (configuration not stated) | -0.558 | -0.244 |
| O=c1c2cc(N3CCCCC3)ccc2[nH]c(=S)n1Cc1ccccc1 | -6.78 | -1.8 |
| CCOC(=O)c1c(N)sc(C(=O)Nc2cc(C)ccc2C)c1C | -5.05 | -1.57 |
| CC(C)=NNC(=O)C(=O)Nc1cccc(Cl)c1 | -3.01 | -1.56 |
| COc1ccc(C(N)=NOC(=O)c2cc(Cl)ccc2Cl)cc1 | -1.41 | -0.786 |
| COc1ccc(C(O)=C2C(=O)C(=O)N(CCN3CCNCC3)C2c2ccc(OC)cc2)cc1 (configuration not stated) | -4.32 | -1.87 |
| CN(C)CCSc1nnnn1-c1ccccc1 | -4.18 | -1.86 |
| CCOC(=O)CCN1C(=O)C(=Cc2cccc(OC)c2)SC1=S | -4.87 | -1.55 |
| Cc1ccc(-c2noc(-c3ccccc3F)n2)cc1 | -2.22 | -0.911 |
| O=C(c1ccccc1Br)N1N=C(c2ccccc2)CC1(O)C(F)(F)F (configuration not stated) | -3.24 | -1.24 |
| Cc1ccc(OCCN2CCNCC2)c(Br)c1 | -2.45 | -1.36 |
| COc1ccc2cc3cc(C(=O)NCCCN4CCN(Cc5ccccc5)CC4)oc3nc2c1 | -0.58 | -0.142 |
| S=C(c1nc2ccccc2[nH]1)N1CCOCC1 | -3.36 | -1.07 |
| COc1ccc2c(c1)c(C(C)=O)c(C)n2-c1ccccc1C | -0.941 | -0.487 |
| COc1cc(NS(=O)(=O)c2ccc(NC(=O)c3ccc(OC)c(OC)c3)cc2)ncn1 | -3.26 | -1.01 |
| CSc1nnc2c(n1)OC(c1ccc(C(=O)O)cc1)Nc1ccccc1-2 (configuration not stated) | -1.74 | -0.616 |
| COc1ccc(C2Nc3ccccc3NC3=C2C(=O)CC(c2ccco2)C3)cc1 (configuration not stated) | -2.08 | -0.853 |
| N#Cc1c(NC(=O)CN2C(=O)C3CC=C(Cl)CC3C2=O)sc2c1CCC2 (configuration not stated) | -0.241 | -0.0746 |
| N=C1NC(=O)C(=Cc2ccc(F)cc2)S1 | -5.91 | -2.51 |
| COc1cc(OC)c(C=Nc2ccc(OC(F)(F)F)cc2)cc1Br | -1.81 | -0.768 |
| CCCCCCCNC(=O)c1ccc2c(c1)ncn2-c1cccc(F)c1 | -3.62 | -0.976 |

| SMILES | corrected activity, negative = more killing [%] | z-score |
| --- | --- | --- |
| Cc1c(Cl)cccc1NC(=O)c1sc2ncn(CC(=O)N3CCOCC3)c(=O)c2c1C | 0.676 | 0.246 |
| Cc1oc(-c2cccc(Br)c2)nc1CN1CCC(C(=O)NCc2ccc(Cl)cc2)CC1 | -6.33 | -1.71 |
| Cc1ccc([N+](=O)[O-])cc1NS(=O)(=O)c1ccc(Cl)cc1 | 4.17 | 1.33 |
| CC(=O)Nc1ccc(S(=O)(=O)NCc2ccc(C(=O)O)cc2)cc1 | -5.84 | -1.58 |
| CCOc1ccc(C(=O)N2CCc3cc(OC)c(OC)cc3C2)cc1 | -2.29 | -0.852 |
| COCCCNC(=O)C1c2ccccc2C(=O)N(C)C1c1cccs1 (configuration not stated) | -4.54 | -1.13 |
| CC(Oc1cccc(Cl)c1)C(=O)ON=C(N)c1ccncc1 (configuration not stated) | 0.422 | 0.235 |
| Cc1ccc(OCc2ccc([N+](=O)[O-])cc2)cc1C | -1.29 | -0.719 |
| Cc1ccccc1C(=O)Nc1ccc(C(=O)O)cc1NC(=O)c1ccccc1C | -0.368 | -0.197 |
| Cc1ccc(C(=O)Nc2ccc3nn(-c4cccc(Cl)c4)nc3c2)cc1[N+](=O)[O-] | -0.361 | -0.128 |
| COc1cccc(C=Nn2c(C)nnc2C)c1OC | -2.16 | -0.942 |
| O=C(NCC1CCCO1)c1ccc(COc2ccc(Cl)cc2)cc1 (configuration not stated) | -2.84 | -1.58 |
| O=C(COc1ccccc1)NCCSc1nc2ccccc2s1 | -4.8 | -1.81 |
| Cc1c(C(=O)NCc2ccc(F)cc2)sc2ncn(Cc3ccccc3Cl)c(=O)c12 | -2.74 | -0.998 |
| Cc1ccc(C2C(=C(O)c3ccc(Cl)cc3)C(=O)C(=O)N2CCCn2ccnc2)cc1 (configuration not stated) | -3.13 | -1.2 |
| COc1cc(NC(=O)c2cc(Cl)cc(Cl)c2OC)ccc1NC(=O)c1ccccc1Cl | -1.43 | -0.797 |
| CN1C(=O)c2ccccc2C(C(=O)NCCCN2CCCCCC2)C1c1cccs1 (configuration not stated) | -5.67 | -1.41 |
| COc1cc(NC(=O)c2cccs2)ccc1NC(=O)c1ccccc1Cl | -4.46 | -2.48 |
| COc1ccc(CNC(=O)CSc2nc3cc(C(F)(F)F)ccc3s2)cc1 | -4.55 | -2.53 |
| Cc1ccc(NC(=O)Cc2[nH]c3ccccc3c2Sc2ccccc2)cc1 | -1.55 | -0.584 |
| O=C(NN=Cc1ccncc1)c1n[nH]c2c1CCC2 | -1.79 | -0.783 |
| CCC1=NN(C(=O)c2cccc(Cl)c2)C(O)(C(F)(F)F)C1 (configuration not stated) | -2.2 | -0.839 |
| CCOC(=O)CC(NCc1ccc(Cl)c([N+](=O)[O-])c1)c1cccs1 (configuration not stated) | -7.84 | -2.12 |
